31 compounds from the supplement of paper PMC13380429 can be followed below.

Experiment [1] has as its system Vero E6 infected with SARS-CoV-2. The experiment is described as follows: morphology score (similarity to uninfected cells); higher = more like uninfected cells. The following applies: 24 h.
Experiment [2] shares this test system. The experiment is described as follows: SARS-CoV-2 infection rate relative to infected DMSO; higher = more infection, active = 60 or less. The conditions noted are these: 24 h.

`COc1ccc(CCO[C@@H]2CCCC[C@H]2N2CC[C@@H](O)C2)cc1OC` [vernakalant] (10 µM) registered a morphology score in experiment [1] of 0.109. Besides, the SARS-CoV-2 infection rate in experiment [2] is 110% (inactive).
`O=C(O)CNC(=O)c1ccccc1` [hippuric-acid] (10 µM): the morphology score in experiment [1] is -0.0766. In addition, the SARS-CoV-2 infection rate in experiment [2] is 109% (inactive).
For the compound `CCOC(=O)C1=C(C)NC(C)=C(C(=O)OC)[C@@H]1c1cccc([N+](=O)[O-])c1` (racemic) [nitrendipine] (10 µM), the morphology score in experiment [1] is -0.062. Besides, in experiment [2], the SARS-CoV-2 infection rate is 112% (inactive).
With `CCC(N)C(O)c1ccc(O)c(O)c1` (configuration not stated) [ethylnorepinephrine] (10 µM), in experiment [1], the morphology score is -0.108. The SARS-CoV-2 infection rate in experiment [2] was 106% (inactive).
Turning to `O=C1c2c(O)cc(O)cc2O[C@H](c2ccc(O)c(O)c2)[C@H]1O` [taxifolin] (10 µM), the morphology score in experiment [1] turned out to be 0.187. Moreover, in experiment [2], the SARS-CoV-2 infection rate is 99.5% (inactive).
For `CCCCC[C@H](O)/C=C/[C@H]1[C@H](O)CC(=O)[C@@H]1C/C=C\CCCC(=O)O` [dinoprostone] (10 µM), in that order: 0.144 and 95.5% (inactive).
The compound `O=C(O)CCNC(=O)c1ccccc1` [betamipron] (10 µM) gave a morphology score in experiment [1] of 0.00831. For the same compound, in experiment [2], the SARS-CoV-2 infection rate was 118% (inactive).
The like results for `CS(=O)(=O)c1cc(F)cc2c3c(n(Cc4ccc(Cl)cc4)c12)[C@@H](CC(=O)O)CC3` [laropiprant] (10 µM) were, in that order, 0.0115 and 106% (inactive).
The like results for `Cc1ncc(-c2csc(N=C(N)N)n2)[nH]1` [zaltidine] (10 µM) were, in that order, 0.0534 and 106% (inactive).
Compound `CNCc1ccc(-c2[nH]c3cc(F)cc4c3c2CCNC4=O)cc1` [rucaparib] (10 µM) registered a morphology score in experiment [1] of 0.234. Besides, the SARS-CoV-2 infection rate in experiment [2] was 83% (inactive).
The like results for `CN(C)C(=O)n1nnnc1Cc1ccc(-c2ccccc2)cc1` (0.833333 µM) were, in that order, 0.00131 and 85% (inactive).
As for `CCNC(=O)C[C@@H]1N=C(c2ccc(Cl)cc2)c2cc(OC)ccc2-n2c(C)nnc21` (10 µM), the morphology score in experiment [1] is -0.0652. Moreover, the SARS-CoV-2 infection rate in experiment [2] is 106% (inactive).
For `O=C(O)Cc1ccccc1Nc1c(Cl)cccc1Cl` [diclofenac] (10 µM), in that order: -0.00811 and 106% (inactive).
The like results for `O=c1[nH]c(=O)n([C@H]2C[C@H](O)[C@@H](CO)O2)cc1I` [idoxuridine] (10 µM) were, in that order, 0.0252 and 108% (inactive).
The like results for `Cc1cc2c(cc1C(F)(F)F)N(C(=O)Nc1ccc(Oc3cccnc3C)nc1)CC2` (10 µM) were, in that order, 0.281 and 90.5% (inactive).
Regarding `O=C[C@H](O)[C@@H](O)[C@H](O)CO` [xylose] (10 µM), the morphology score in experiment [1] was -0.0367. Besides, the SARS-CoV-2 infection rate in experiment [2] was 108% (inactive).
As for `COCc1c(-c2ccc(NC(=O)Nc3cc(C(F)(F)F)ccc3F)c(F)c2)c2c(N)ncnn2c1CN1CCOCC1` (0.833333 µM), the morphology score in experiment [1] was 0.227. For the same compound, in experiment [2], the SARS-CoV-2 infection rate was 96.5% (inactive).
The like results for `OCCn1cc(-c2cnc3nnn(Cc4ccc5ncccc5c4)c3n2)cn1` (10 µM) were, in that order, -0.0332 and 99% (inactive).
For `CN/C(=N\S(=O)(=O)c1ccc(Cl)cc1)N1C[C@H](c2ccccc2)C(c2ccc(Cl)cc2)=N1` (racemic) (10 µM), in that order: -0.133 and 114% (inactive).
The like results for `CCC1(C)CC(=O)NC(=O)C1` [bemegride] (10 µM) were, in that order, 0.0851 and 95.5% (inactive).
`Cc1nn(-c2ccccc2)c(C)c1/C=N/N1CCN(Cc2ccccc2)CC1` (10 µM) gave a morphology score in experiment [1] of 0.00911. Besides, the SARS-CoV-2 infection rate in experiment [2] was 117% (inactive).
The like results for `C[C@H]1NC(=O)NC1=O` [5-methylhydantoin-(D)] (10 µM) were, in that order, 0.121 and 102% (inactive).
The like results for `N=C(N)NN=C1C=CC(=NNC(N)=S)C=C1` [ambazone] (10 µM) were, in that order, 0.129 and 104% (inactive).
The like results for `COc1cccc(CN(C(=O)CC(C)(C)C)[C@H]2C[C@@H](C(=O)N3CCNCC3)N(Cc3ccc4c(c3)OCO4)C2)c1` (10 µM) were, in that order, 0.0543 and 102% (inactive).
On to `Cc1ccc2c(N3CCN(CCc4cccc(N5CCNC5=O)c4)CC3)cccc2n1` (10 µM), for which, in experiment [1], the morphology score is 0.325. Moreover, in experiment [2], the SARS-CoV-2 infection rate is 84% (inactive).
For `COc1ccc(CCN(C)CCCN2CCc3cc(OC)c(OC)cc3CC2=O)cc1OC` [zatebradine] (10 µM), in that order: -0.00282 and 112% (inactive).
The like results for `CC(C)OC(=O)[C@H](C)N[P@](=O)(CO[C@H](C)Cn1cnc2c(N)ncnc21)Oc1ccccc1` [tenofovir-alafenamide] (10 µM) were, in that order, -0.0883 and 106% (inactive).
Take `Cn1cnc([N+](=O)[O-])c1Sc1ncnc2[nH]cnc12` [azathioprine] (10 µM): the morphology score in experiment [1] is 0.172. For the same compound, the SARS-CoV-2 infection rate in experiment [2] was 95.5% (inactive).
`CN1C(=O)CC(C)(c2ccccc2)C1=O` (configuration not stated) [methsuximide] (10 µM): the morphology score in experiment [1] came out at 0.0784. For the same compound, the SARS-CoV-2 infection rate in experiment [2] was 110% (inactive).
Regarding `CC(=O)CCCCn1c(=O)c2c(ncn2C)n(C)c1=O` [pentoxifylline] (10 µM), the morphology score in experiment [1] amounted to 0.0323. Also, the SARS-CoV-2 infection rate in experiment [2] was 104% (inactive).
For `Cc1ccnc(NC(=O)C(C)c2cccc(C(=O)c3ccccc3)c2)c1` (configuration not stated) [piketoprofen] (10 µM), the morphology score in experiment [1] is -0.109. Further, the SARS-CoV-2 infection rate in experiment [2] was 107% (inactive).
